L major viab: inhibitors of Leishmania major promastigote growth. inhibition, % at 10 µM. Leishmania major promastigotes, resazurin fluorescence viability. AID 1063. 9% of 200,000 active; in the data active means inhibition above about 50%;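 further: promastigotes grown with compound for 44 hours at 28 °C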
WT yeast gro inh: growth inhibition of WT yeast, mitochondrial fusion screen. mitochondrial fusion phenotypic screen, WT strain. inhibition, % at 10 µM. 2.1% of 190,000 active. AID 1362; in the data active means inhibition above about 58%; tested in S. cerevisiae
CHOP inh: CHOP inhibition in unfolded protein response; inhibition, % at 10 µM; 3.8% of 220,000 active; CHO-K1 CHOP-promoter luciferase, tunicamycin-induced, 15-18 h; AID 2732;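 active means compounds that reduced the stress-induced luciferase reporter signal by more than about 70% of percent inhibition, limit read from the data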;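 further: 0% = tunicamycin plus vehicle and 100% = wells without tunicamycin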
Arbovirus anti: arbovirus infection inhibition. arbovirus infection cell-based antiviral screen. inhibition, % at 10 µM. 0.37% of 200,000 active; in the data active means inhibition above about 30%
Numbers without * were called inactive; x = no result shown. Shown are actives, neighbours in structure and some others; about 12% of the full set was active somewhere.

SMILES | L major viab | WT yeast gro inh | CHOP inh | Arbovirus anti
COc1ccc(CN(Cc2cccnc2)S(=O)(=O)c2ccc(-n3cnnn3)c(C)c2)cc1OC | 87* | 0 | -2 | 2
CC1CCCN(CCC(=O)Nc2ccc(Br)cc2)C1 (stereo not drawn) | 53* | 5 | -23 | -20
Fc1ccc(-n2c(-c3ccc4ccccc4n3)n[nH]c2=S)cc1Cl | 5 | 32 | -5 | 3
COc1ccc(CCNCC(O)COc2cccc(Br)c2)cc1 (stereo not drawn) | 52* | 39 | 0 | -22
O=C(NCCCN1CCOCC1)c1ccc(CSCc2cccc(Cl)c2)o1 | 71* | -6 | 32 | -13
O=C(c1ccccc1Sc1ccc([N+](=O)[O-])cc1Cl)N1CCOCC1 | 18 | 4 | 1 | 6
COc1ccc2c(c1)CCC1=C2NC(=S)NC1c1ccc(N(C)C)cc1 (stereo not drawn) | 90* | 81* | 9 | 6
Cc1ccc(OCC(=O)Nc2ccc(O)c(-c3nc4ccccc4o3)c2)cc1 | -6 | 11 | 89* | 8
CC1CCCN(C(=O)CSc2nnc(-c3cccnc3)n2C2CCCCC2)C1 (stereo not drawn) | -11 | 65* | 2 | 3
CCCCn1nnnc1NCc1ccc(C)s1 | -5 | -7 | 3 | -1
COc1ccc(CN2C(=O)Cc3c2nc(N)c2c(N)nc(N4CCCCC4)c(C#N)c32)cc1 | 4 | 5 | 31 | -8
COc1nc(N2CCCCCC2)nc(N2CCCCCC2)n1 | -3 | 64* | 88* | -14
CCOC(=O)c1ccccc1NS(=O)(=O)c1ccc(OCC)cc1 | 0 | 45 | x | -10
CCOc1cccc2sc(Nc3nc4ccc(NC(C)=O)cc4s3)nc12 | 80* | -14 | -40 | -7
CCCCc1ccc(C2C3=C(CC(C)(C)CC3=O)NC3=C2C(=O)c2ccccc23)cc1 (stereo not drawn) | 99* | -13 | 43 | -3
CCOc1cccc2cc(-c3cn4cc(C)ccc4n3)c(=O)oc12 | 3 | 8 | 83* | -16
O=C(NCc1ccc(F)cc1)C1CCN(c2cnccn2)CC1 | -3 | 1 | 9 | 1
CSCCNC(=O)c1ccc(OC2CCN(CCc3ccccc3)CC2)cc1 | 7 | -3 | -16 | -1
Cc1cccc(-c2nc3sc(C)cc3c(=O)o2)c1 | -5 | -5 | -44 | 21
NC1=NC(=O)/C(=C/c2cccs2)S1 | -3 | -6 | -12 | 7
COc1ccc(Oc2ccc(/C=C/C(=O)c3ccc(O)cc3)cc2[N+](=O)[O-])cc1 | 100* | 28 | 86* | -35
O=C(/C=C/c1ccccc1)N1CCN(CCN2C(=O)c3cccc4cccc(c34)C2=O)CC1 | 100* | 6 | -6 | -21
Cc1c(NC(=O)C(C)OC(=O)c2ccc([N+](=O)[O-])s2)c(=O)n(-c2ccccc2)n1C (stereo not drawn) | 77* | -30 | -29 | 10
C=CCSC1=NC(=O)/C(=C/c2cccs2)S1 | -7 | -20 | 81* | 11
Cc1cc(N2CCN(C)CC2)nc2ccc(NC(=S)NC3CC3)cc12 | 22 | 6 | -7 | -4
SMILES | L major viab | WT yeast gro inh | CHOP inh | Arbovirus anti
CCN(CC)c1ccc(C2C(C(=O)OC(C)C)C(=O)CC(C)(O)C2C(=O)OC(C)C)cc1 (stereo not drawn) | -3 | -5 | 1 | 5
O=C(O)CCC(=O)Nc1ccc(Oc2ncnc3cc(Cl)ccc23)nc1 | x | x | -18 | x
[O-]/C(=C(\C(=S)Nc1ccc(SC(F)F)cc1)[n+]1ccccc1)c1ccc(Cl)cc1Cl | 84* | 6 | 25 | 28
Fc1ccc(N=C2NN=C(c3cc(F)ccc3F)CS2)cc1 | 3 | 80* | 35 | -14
CC(C)CC(=O)NC(=S)Nc1ccc(S(=O)(=O)Nc2nccs2)cc1 | 55* | -11 | 2 | 6
COc1cc(C)c(C)cc1S(=O)(=O)N1CCCCC1c1cccnc1 (stereo not drawn) | 92* | -11 | 7 | 2
CCCCCCN(C(=O)CCCCCN1C(=O)NC(c2cccc([N+](=O)[O-])c2)C(C(=O)OCc2ccccc2)=C1C)C(C(=O)NCCCC)c1ccc(OCC(=O)OC)c(C(=O)OC)c1 (stereo not drawn) | x | x | 10 | x
O=C1CSC(c2cccnc2)N1Cc1ccc(Cl)c(Cl)c1 (stereo not drawn) | x | x | 5 | x
COCCCNC(=O)c1c(N)n(-c2ccc3c(c2)OCO3)c2nc3ccccc3nc12 | 28 | -5 | x | -8
CCNc1nc(NCC)nc(N/N=C/c2ccc(O)c(O)c2)n1 | 2 | 3 | -21 | -6
CCOC(=O)c1ccc(NC(=O)c2nc[nH]c2C(=O)N[C@H](C)c2ccccc2)cc1 | x | x | 70* | x
CC1CCN(CCOCCSc2ccc(Cl)cc2)CC1 | 93* | 26 | 11 | -27
CC(C)/C=C1\CC/C(=C\c2cccnc2)C1=O | 54* | -2 | -20 | -30
Cn1c(CC(=O)NCCO)c(Sc2ccccc2)c2ccccc21 | -1 | -15 | 36 | 6
CC(NC(=O)C(=O)N/N=C/c1ccccc1)c1ccccc1 (stereo not drawn) | -5 | 4 | 71* | -8
CC1=CC(=NOC(=O)/C=C/c2ccccc2)C=C(C)C1=O | 101* | -19 | 21 | -5
C(=C\c1ccccc1)/CN1CCN(c2ncnc3c2oc2ccccc23)CC1 | 57* | 67* | 94* | 16
Cc1sc(NC(=O)CSc2nc(N)cc(N)n2)c(C#N)c1C | x | x | 27 | x
CCc1cccc(NC(=S)N(CCOC)C(C)c2ccco2)c1 (stereo not drawn) | x | x | 43 | x
CC1=NN(c2nc3ccccc3[nH]2)C(=O)/C1=C/N(C)C | -2 | 85* | 23 | -21
O=C(Nc1ccccc1)c1ccc(N2CCN(c3ccccc3)CC2)c(S(=O)(=O)N2CCOCC2)c1 | 89* | 20 | 47 | -11
COc1ccc(NS(=O)(=O)c2cccc(C(=O)N/N=C(\C)c3ccncc3)c2)cc1 | 59* | -6 | -5 | -5
C=CCOc1ccc(/C=N/NC(=O)CN(c2cc(Cl)ccc2OC)S(=O)(=O)c2ccc(C)c([N+](=O)[O-])c2)cc1 | 97* | -3 | 17 | 2
NC(=O)C1=C[C@@H](c2ccccc2)C[C@@H](OCc2ccc(CO)cc2)O1 | 6 | -7 | 18 | 0
O=C(O)/C=C/c1cnc2ccccc2c1 | -2 | -5 | -11 | 7
SMILES | L major viab | WT yeast gro inh | CHOP inh | Arbovirus anti
CCOC(=O)c1oc2c(CN3CCN(C)CC3)c(O)ccc2c(=O)c1-c1ccccc1OC | -6 | 15 | 25 | 4
O=C(c1ccc(F)cc1)N1CCN(C2CCC(c3ccccc3)CC2)CC1 (stereo not drawn) | 92* | -54 | 17 | -4
COc1ccc(/C=C/C(=O)Nc2cccc(S(=O)(=O)N3CCCC3)c2)cc1OC | 55* | 6 | 8 | 23
Cc1cc(OCCCCCNCCO)cc(C)c1Cl | 98* | 42 | 26 | -23
Cc1ccc(Nc2nc(N/N=C\c3ccc4c(c3)OCO4)nc(N3CCOCC3)n2)cc1 | 54* | 36 | -18 | -23
O=C(c1ccc(CNc2c(NC3CCCCC3)c(=O)c2=O)cc1)N1CCc2ccccc21 | -4 | -6 | 73* | -2
CC(C)(CO)NCC(O)COc1ccc2c(c1)CCC2 (stereo not drawn) | 7 | 1 | 15 | -5

Compound activity deposited in PubChem by several laboratories.
